# “And” between values parts separate entries of the source, which are not always exact repeats. Identical values can stand only once. Out of some 5,500 compounds screened, about 2,000 (36%) were called active. Not shown: some 18% with an inconclusive outcome. Rule as the data show it: active = normalized growth mostly below about 0.91 (no sharp cut-off); inconclusive = no clear call, values can overlap the other calls; inactive = mostly above about 0.92. This is one part of the list. The source holds several records for some structures; these can differ, active in one and inactive in another.
# Assay: chemical genetic growth profiling, strain panel (AID 1159580);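 also: tested at 20 µM; growth read once vehicle control cultures reached saturation at 30 °C; 1 = growth at the plate median or of vehicle wells; lower values mean less growth of the strain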
# Details: growth OD
smiles,measurement,setting,value
CN(C)CCCN1c2ccccc2Sc2ccc(C(F)(F)F)cc21,normalized growth,"S. cerevisiae deletion strains, locus YJR066W, strain TOR1, stronger effect = lower value",0.981 (inactive)
same,normalized growth,"S. cerevisiae deletion strains, locus YJR075W, strain HOC1, stronger effect = lower value",1.01 (inactive)
same,normalized growth,"S. cerevisiae deletion strains, locus YKL009W, strain mrt4, stronger effect = lower value",0.944 (inactive)
same,normalized growth,"S. cerevisiae deletion strains, locus YKL068W, stronger effect = lower value",0.991 (inactive)
same,normalized growth,"S. cerevisiae deletion strains, locus YKL085W, strain MDH1 (second series), stronger effect = lower value",0.994 (inactive)
same,normalized growth,"S. cerevisiae deletion strains, locus YKL085W, strain MDH1, stronger effect = lower value",0.994 (inactive)
same,normalized growth,"S. cerevisiae deletion strains, locus YKL160W, strain elf1, stronger effect = lower value",0.997 (inactive)
same,normalized growth,"S. cerevisiae deletion strains, locus YKL190W, strain CNB1, stronger effect = lower value",0.995 (inactive)
same,normalized growth,"S. cerevisiae deletion strains, locus YKR001C, strain vps1, stronger effect = lower value",0.978 (inactive)
same,normalized growth,"S. cerevisiae deletion strains, locus YKR026C, strain gcn3, stronger effect = lower value",1.02 (inactive)
same,normalized growth,"S. cerevisiae deletion strains, locus YKR091W, strain srl3, stronger effect = lower value",1.02 (inactive)
same,normalized growth,"S. cerevisiae deletion strains, locus YLL001W, strain dnm1, stronger effect = lower value",1 (inactive)
same,normalized growth,"S. cerevisiae deletion strains, locus YLL026W, stronger effect = lower value",1 (inactive)
same,normalized growth,"S. cerevisiae deletion strains, locus YLL041C, strain sdh2, stronger effect = lower value",1.01 (inactive)
same,normalized growth,"S. cerevisiae deletion strains, locus YLR027C, strain aat2, stronger effect = lower value",0.992 (inactive)
same,normalized growth,"S. cerevisiae deletion strains, locus YLR039C, strain RIC1, stronger effect = lower value",0.901 (inactive)
same,normalized growth,"S. cerevisiae deletion strains, locus YLR058C, strain SHM2, stronger effect = lower value",0.977 (inactive)
same,normalized growth,"S. cerevisiae deletion strains, locus YLR102C, strain apc9, stronger effect = lower value",0.979 (inactive)
same,normalized growth,"S. cerevisiae deletion strains, locus YLR113W, strain HOG1, stronger effect = lower value",0.979 (inactive)
same,normalized growth,"S. cerevisiae deletion strains, locus YLR221C, strain rsa3, stronger effect = lower value",0.977 (inactive)
same,normalized growth,"S. cerevisiae deletion strains, locus YLR258W, strain gsy2, stronger effect = lower value",0.989 (inactive)
same,normalized growth,"S. cerevisiae deletion strains, locus YLR262C, strain YPT6 (second series), stronger effect = lower value",1.16 [resistant] (active)
same,normalized growth,"S. cerevisiae deletion strains, locus YLR262C, strain YPT6, stronger effect = lower value",0.87 (inactive)
same,normalized growth,"S. cerevisiae deletion strains, locus YLR268W, strain sec22, stronger effect = lower value",1.05 (inactive)
same,normalized growth,"S. cerevisiae deletion strains, locus YLR320W, strain mms22, stronger effect = lower value",1.06 (inactive)
same,normalized growth,"S. cerevisiae deletion strains, locus YLR330W, strain CHS5, stronger effect = lower value",0.989 (inactive)
same,normalized growth,"S. cerevisiae deletion strains, locus YLR342W, strain FKS1 (second series), stronger effect = lower value",1 (inactive)
same,normalized growth,"S. cerevisiae deletion strains, locus YLR342W, strain FKS1, stronger effect = lower value",1.02 (inactive)
same,normalized growth,"S. cerevisiae deletion strains, locus YLR357W, strain rsc2, stronger effect = lower value",1.02 (inactive)
same,normalized growth,"S. cerevisiae deletion strains, locus YLR370C, strain arc18, stronger effect = lower value",1 (inactive)
same,normalized growth,"S. cerevisiae deletion strains, locus YLR371W, strain rom2, stronger effect = lower value",0.955 (inactive)
same,normalized growth,"S. cerevisiae deletion strains, locus YLR384C, strain iki3, stronger effect = lower value",1.01 (inactive)
same,normalized growth,"S. cerevisiae deletion strains, locus YLR418C, strain cdc73, stronger effect = lower value",0.958 (inactive)
same,normalized growth,"S. cerevisiae deletion strains, locus YML016C, strain PPZ1, stronger effect = lower value",0.994 (inactive)
same,normalized growth,"S. cerevisiae deletion strains, locus YML032C, strain rad52, stronger effect = lower value",0.989 (inactive)
same,normalized growth,"S. cerevisiae deletion strains, locus YML120C, strain ndi1, stronger effect = lower value",0.97 (inactive)
same,normalized growth,"S. cerevisiae deletion strains, locus YML124C, strain tub3, stronger effect = lower value",0.976 (inactive)
same,normalized growth,"S. cerevisiae deletion strains, locus YMR058W, strain fet3, stronger effect = lower value",0.999 (inactive)
same,normalized growth,"S. cerevisiae deletion strains, locus YMR078C, strain ctf18, stronger effect = lower value",0.961 (inactive)
same,normalized growth,"S. cerevisiae deletion strains, locus YMR125W, strain sto1, stronger effect = lower value",0.992 (inactive)
same,normalized growth,"S. cerevisiae deletion strains, locus YMR129W, stronger effect = lower value",1.02 (inactive)
same,normalized growth,"S. cerevisiae deletion strains, locus YMR205C, strain PFK2, stronger effect = lower value",1.01 (inactive)
same,normalized growth,"S. cerevisiae deletion strains, locus YMR223W, strain ubp8, stronger effect = lower value",0.969 (inactive)
same,normalized growth,"S. cerevisiae deletion strains, locus YMR263W, strain SAP30, stronger effect = lower value",0.988 (inactive) and 0.998 (inactive)
same,normalized growth,"S. cerevisiae deletion strains, locus YMR307W, strain GAS1, stronger effect = lower value",1.05 (inactive) and 1.01 (inactive)
same,normalized growth,"S. cerevisiae deletion strains, locus YNL067W, strain RPL9B, stronger effect = lower value",1.01 (inactive)
same,normalized growth,"S. cerevisiae deletion strains, locus YNL071W, strain lat1, stronger effect = lower value",1.01 (inactive)
same,normalized growth,"S. cerevisiae deletion strains, locus YNL128W, strain TEP1, stronger effect = lower value",0.968 (inactive) and 1.11 [resistant] (active)
same,normalized growth,"S. cerevisiae deletion strains, locus YNL153C, strain GIM3, stronger effect = lower value",1.01 (inactive)
same,normalized growth,"S. cerevisiae deletion strains, locus YNL175C, strain NOP13, stronger effect = lower value",1.01 (inactive)
same,normalized growth,"S. cerevisiae deletion strains, locus YNL183C, strain NPR1, stronger effect = lower value",0.962 (inactive)
same,normalized growth,"S. cerevisiae deletion strains, locus YNL197C, strain WHI3, stronger effect = lower value",1.03 (inactive)
same,normalized growth,"S. cerevisiae deletion strains, locus YNL209W, strain ssb2, stronger effect = lower value",0.986 (inactive)
same,normalized growth,"S. cerevisiae deletion strains, locus YNL224C, strain SQS1, stronger effect = lower value",1.03 (inactive)
same,normalized growth,"S. cerevisiae deletion strains, locus YNL233W, strain BNI4, stronger effect = lower value",1.02 (inactive)
same,normalized growth,"S. cerevisiae deletion strains, locus YNL248C, strain rpa49, stronger effect = lower value",0.953 (inactive)
same,normalized growth,"S. cerevisiae deletion strains, locus YNL250W, strain rad50, stronger effect = lower value",0.963 (inactive)
same,normalized growth,"S. cerevisiae deletion strains, locus YNL271C, strain bni1, stronger effect = lower value",0.982 (inactive)
same,normalized growth,"S. cerevisiae deletion strains, locus YNL298W, strain CLA4, stronger effect = lower value",0.954 (inactive)
same,normalized growth,"S. cerevisiae deletion strains, locus YNL307C, strain MCK1, stronger effect = lower value",0.987 (inactive)
same,normalized growth,"S. cerevisiae deletion strains, locus YNL322C, strain KRE1 (second series), stronger effect = lower value",1.03 (inactive)
same,normalized growth,"S. cerevisiae deletion strains, locus YNL322C, strain KRE1, stronger effect = lower value",0.993 (inactive) and 0.907 (inactive)
same,normalized growth,"S. cerevisiae deletion strains, locus YNR049C, strain mso1, stronger effect = lower value",1.02 (inactive)
same,normalized growth,"S. cerevisiae deletion strains, locus YNR052C, strain pop2, stronger effect = lower value",0.962 (inactive)
same,normalized growth,"S. cerevisiae deletion strains, locus YOL006C, strain TOP1, stronger effect = lower value",0.611 (inactive)
same,normalized growth,"S. cerevisiae deletion strains, locus YOL012C, strain htz1",1.01 (inactive)
same,normalized growth,"S. cerevisiae deletion strains, locus YOL147C, strain pex11, stronger effect = lower value",0.991 (inactive)
same,normalized growth,"S. cerevisiae deletion strains, locus YOR001W, strain rrp6, stronger effect = lower value",0.938 (inactive)
same,normalized growth,"S. cerevisiae deletion strains, locus YOR061W, strain CKA2, stronger effect = lower value",0.967 (inactive)
same,normalized growth,"S. cerevisiae deletion strains, locus YOR069W, strain VPS5, stronger effect = lower value",0.987 (inactive)
same,normalized growth,"S. cerevisiae deletion strains, locus YOR070C, strain gyp1, stronger effect = lower value",1.01 (inactive)
same,normalized growth,"S. cerevisiae deletion strains, locus YOR080W, strain dia2, stronger effect = lower value",1.03 (inactive)
same,normalized growth,"S. cerevisiae deletion strains, locus YOR083W, strain WHI5 (second series), stronger effect = lower value",0.946 (inactive)
same,normalized growth,"S. cerevisiae deletion strains, locus YOR083W, strain WHI5, stronger effect = lower value",0.954 (inactive)
same,normalized growth,"S. cerevisiae deletion strains, locus YOR106W, strain vam3, stronger effect = lower value",0.561 (active)
same,normalized growth,"S. cerevisiae deletion strains, locus YOR136W, strain idh2, stronger effect = lower value",0.972 (inactive)
same,normalized growth,"S. cerevisiae deletion strains, locus YOR144C, strain elg1, stronger effect = lower value",0.974 (inactive)
same,normalized growth,"S. cerevisiae deletion strains, locus YOR184W, strain ser1, stronger effect = lower value",0.96 (inactive)
same,normalized growth,"S. cerevisiae deletion strains, locus YOR231W, strain MKK1, stronger effect = lower value",0.978 (inactive)
same,normalized growth,"S. cerevisiae deletion strains, locus YOR265W, strain rbl2, stronger effect = lower value",1.01 (inactive)
same,normalized growth,"S. cerevisiae deletion strains, locus YOR270C, strain vph1, stronger effect = lower value",0.737 (active)
same,normalized growth,"S. cerevisiae deletion strains, locus YOR290C, strain snf2, stronger effect = lower value",0.989 (inactive)
same,normalized growth,"S. cerevisiae deletion strains, locus YOR316C, strain cot1, stronger effect = lower value",0.965 (inactive)
same,normalized growth,"S. cerevisiae deletion strains, locus YPL051W, strain arl3, stronger effect = lower value",0.966 (inactive)
same,normalized growth,"S. cerevisiae deletion strains, locus YPL055C, strain LGE1, stronger effect = lower value",0.968 (inactive) and 0.953 (inactive)
same,normalized growth,"S. cerevisiae deletion strains, locus YPL078C, strain atp4, stronger effect = lower value",0.992 (inactive)
same,normalized growth,"S. cerevisiae deletion strains, locus YPL106C, strain sse1, stronger effect = lower value",0.911 (inactive)
same,normalized growth,"S. cerevisiae deletion strains, locus YPL240C, strain hsp82, stronger effect = lower value",1.03 (inactive)
same,normalized growth,"S. cerevisiae deletion strains, locus YPL241C, strain CIN2, stronger effect = lower value",0.996 (inactive) and 0.976 (inactive)
same,normalized growth,"S. cerevisiae deletion strains, locus YPL256C, strain CLN2, stronger effect = lower value",0.988 (inactive)
same,normalized growth,"S. cerevisiae deletion strains, locus YPR119W, strain clb2, stronger effect = lower value",0.982 (inactive)
same,normalized growth,"S. cerevisiae deletion strains, locus YPR141C, strain kar3, stronger effect = lower value",0.926 (inactive)
same,normalized growth,"S. cerevisiae deletion strains, locus YPR163C, strain tif3, stronger effect = lower value",0.979 (inactive)
same,normalized growth,"S. cerevisiae deletion strains, locus YPR167C, strain met16, stronger effect = lower value",0.981 (inactive)
same,normalized growth,"S. cerevisiae deletion strains, strain wtn01, stronger effect = lower value",0.981 (inactive)
same,normalized growth,"S. cerevisiae strains, strain wild type, stronger effect = lower value",0.979 (inactive)
